# Results: PubChem BioAssay AID925 (National Center for Advancing Translational Sciences (NCATS), 2007)
# “And” between values parts separate entries of the source, which are not always exact repeats. Identical values can stand only once. About 40 (0.06%) of roughly 65,000 compounds were called active. The entries come from a sample that favours actives as a whole. A number with no mark means an inactive call. The call rests on the fitted dose curve; in most records, active means well fitted activation curve with a large enough effect; inconclusive means small, poorly fitted or top-dose-only effect; inactive means flat fitted curve, though single readings scatter.
# Experiment: qHTS Assay for Modulators of Hemoglobin Beta Chain Splicing; further: 0% is about no effect
# Conditions: HBB splicing reporter cell assay, EGFP reporter with mutant IVS2-654 intron; Potency: activation; series mostly up to 46.1 µM; activation: at the top concentration
# Source text: NIH Chemical Genomics Center [NCGC]
# NIH Molecular Libraries Screening Centers Network [MLSCN]
# PI Name: Dr. Ryszard Kole
# Modulation of Alternative Splicing as Therapy
# Abnormal splicing is associated with a number of diseases, including cancer and genetic diseases such as cystic fibrosis, muscular dystrophy and beta-thalassemia. Alteration of disease associated splicing patterns provides a promising target for treatment. […] Mutations in the second intron of the beta-globin gene at positions are clinically relevant and cause mis-splicing which results in an out of frame gene product.
# EGFP-654 and 705 HeLa Cells as screen system.
# HeLa cell lines were stably transfected with a construct in which the EGFP (enhanced green fluorescent protein) cDNA was interrupted by the second intron of the beta-globin gene (IVS2-654). The ISV2 intron contains mutations which cause mis-splicing of EGFP and premature termination of EGFP which results in a nonfluorescent protein product. […] Expression of the transgene was driven by the CMV promoter. We concluded that a low molecular weight compound, which restored correct splicing of intron 2 would also generate functional EGFP protein, resulting in a fluorescent signal. Thus, the HeLa cells that express the EGFP-654 construct can be used for high throughput screening of a chemical library.
# NCGC Assay Protocol Summary:
# High Throughput Screening. Freshly thawed HeLa EGFP-654 cells were seeded in 5 ul of optimem media (Invitrogen) containing 2 % fetal calf serum (Hyclone) and 1x penicillin/streptomycin (Invitrogen) at a concentration of 500 cells per well in 1536-well plates. Cells were incubated overnight at 37C in 5% CO2. The next day, cells were treated with DMSO, 500 nM antisense ISV2 654 PNA control oligo, or library compound and allowed to grow at 37C in 5% CO2 for 2 days. The PNA oligo blocked the mutation site in the intron and allowed proper (wild type) splicing to occur, resulting in full length EGFP expression and also allowed for optimization of the assay parameters. Plates were read in the Acumen Explorer (TTP Labtech) using 488 nm laser excitation and 500-520 nm emission PMT filter in a 1 x […] capture mode. Fluorescnet Fluorescent objects ranging in size from […] were measured and the total peak GFP intensity for each well was used for data analysis.
# Keywords: Thalassemia, beta-thalassemia, beta-globin, EGFP, ISV2 654, ISV2 705, SSO, PNA, antisense, splicing, MLSMR, MLSCN, NIH Roadmap, qHTS, NCGC
row,SMILES,activation
1,COC(=O)N1CCC2(CCCN(Cc3ccccc3OC)C2)CC1,-1.36%
2,COC(=O)[C@@]1(Cc2ccc(F)cc2)[C@H]2c3cc(C(=O)N4CCCC4)n(Cc4ccc(OC(F)(F)F)cc4)c3C[C@H]2CN1C(=O)c1ccccc1,0.537%
3,COC(=O)[C@@]1(Cc2ccccc2)[C@H]2c3cc(C(=O)N4CCCC4)n(Cc4ccc(C)o4)c3C[C@H]2CN1C(=O)c1ccccc1,0.0086%
4,Oc1ccc(O)c2c(O)cccc12,-0.446%
5,CC(C)[C@@H](OCc1ccccc1)[C@H](C)/C=N\OC[C@@H](C)[C@H](OCc1ccccc1)C(C)C,"4.09% [at 9.22 µM, normalised to 500 nM splice-correcting PNA]"
6,Cc1[nH]c(N)nc(=S)c1CCCNc1ccccc1,"0.0064% [at 9.22 µM, normalised to 500 nM splice-correcting PNA]"
7,CO[C@H]1COC(=O)C/C=C\[C@H](C)COC(=O)[C@@H](OCc2ccccc2)/C=C\[C@@H]1C,"1.62% [at 9.22 µM, normalised to 500 nM splice-correcting PNA]"
8,COc1ccc(CNc2ncnc3ccc(-c4cccnc4)cc23)c(OC)c1,-0.216%
9,COc1ccc(CNc2ncncc2-c2ccccc2C)c(OC)c1,-1.22%
10,Clc1ccc(C(c2ccc(Cl)cc2)n2cc[n+](C[C@@H](OCc3ccc(Cl)cc3Cl)c3ccc(Cl)cc3Cl)c2)cc1,-0.247%
11,COC(=O)[C@@]1(Cc2ccc(OC)cc2)[C@H]2c3cc(C(=O)N4CCCC4)n(Cc4ccc(C(F)(F)F)nc4)c3C[C@H]2CN1C(=O)c1ccccc1,inactive
12,Oc1ccc2ccccc2c1C=NCc1c(O)ccc2ccccc12,"0.869% [at 9.22 µM, normalised to 500 nM splice-correcting PNA]"
13,COC(=O)NC(c1ccccc1)[C@]1(C(C)=O)CCCC1=O (some centres not stated),"0.441% [at 9.22 µM, normalised to 500 nM splice-correcting PNA]"
14,Cc1c(O)c(Br)c(C)c(O)c1Br (tested in a mixture with another compound),"3.36% [at 9.22 µM, normalised to 500 nM splice-correcting PNA]"
15,C/C=C1\C(=O)C[C@@H]2[C@@H]3CCC4=CC(=O)CC[C@@]4(C)[C@H]3CC[C@@]12C,0.755%
16,CC(=O)Oc1ccccc1C(=O)Nc1ncc([N+](=O)[O-])s1,-1.69%
17,CN(C)C(=O)/N=N\C(=O)N(C)C,0.247%
18,COc1cc([C@H]2c3cc4c(cc3[C@@H](O[C@@H]3O[C@H]5CO[C@@H](C)O[C@]5(O)C[C@H]3O)[C@@H]3COC(=O)[C@H]23)OCO4)cc(OC)c1O,0.795%
19,NCC(=O)[C@@H](O)[C@H](O)[C@H](O)CO,"0.718% [at 9.22 µM, normalised to 500 nM splice-correcting PNA]"
20,CC(C)CN1CCc2nc(-c3ccccc3)c3c(c2C1)COC(C)C3 (configuration not stated),"2% [at 9.22 µM, normalised to 500 nM splice-correcting PNA]"
21,CC(C)C[C@@H](CC(=O)N[C@@H](CCC(=O)O)CC(=O)O)NC(=O)[C@@H]1CCCC[C@H]1NC(=O)C[C@@H](NC(=O)C[C@H](CO)NC(=O)[C@@H]1CCCC[C@H]1N)C(C)C,3.3%
22,CC[C@@H]1Cc2cc(O)ccc2C2=C1c1ccc(O)cc1C[C@H]2CC,inactive
23,c1ccc(CSCCc2ccncc2)cc1,"2.45% [at 9.22 µM, normalised to 500 nM splice-correcting PNA]"

row,SMILES,activation
1,O=C(c1ccncc1)N1CCC2(CCN(Cc3cc(C(F)(F)F)cc(C(F)(F)F)c3)CC2)CC1,1.42%
2,COCCn1c(=O)c(-c2cccs2)nc2cnc(N3CCN(C)CC3)nc21,0.122%
3,O=C(O)CC(C(=O)O)C(CC(=O)O)C(=O)O (configuration not stated),inactive
4,Oc1cc2c(cc1O)CN(C(=S)NCCc1ccc(Cl)cc1)CCC2,-4.89%
5,CC(C)NC(=O)N1CCCC2(CCN(C(=O)c3cccn3C)CC2)C1,2.69%
6,COc1ccccc1-c1nc(N2CCN(C)CC2)c2ccccc2n1,-1.17%
7,COC(=O)C1(Cc2ccccc2)C=C2C(=C(C)C(=O)C2C)CN1 (configuration not stated),-0.49%
8,COCCn1c(=O)c(-c2cc(F)cc(F)c2)nc2cnc(N3CCNCC3)nc21,-0.701%
9,COC(=O)CCCCCN1C(=O)NC(c2ccc(-c3ccccc3)cc2)C(C(=O)OCc2ccccc2)=C1C (configuration not stated),-0.877%
10,C[C@]1(O)CC[C@H]2[C@H]3CC=C4N5CCN=C5CC[C@@]4(C)[C@H]3CC[C@@]21C,"-0.0515% [at 9.22 µM, normalised to 500 nM splice-correcting PNA]"
11,NC[C@@H]1O[C@H](O[C@@H]2[C@H](O[C@@H]3O[C@H](CO)[C@@H](COC[C@H]4O[C@@H](CN)[C@@H](O)[C@@H](O)[C@@H]4N)[C@@H]3O)[C@@H](O)[C@@H](N)C[C@H]2N)[C@@H](N)[C@H](O)[C@@H]1O,"0.609% [at 20.6 µM, normalised to 500 nM splice-correcting PNA]"
12,CC(C)[C@@H](CC(=O)N[C@@H]1CCNC[C@H]1C(=O)N[C@H](CC(=O)N[C@@H](CCC(=O)O)CC(=O)O)Cc1ccccc1)NC(=O)C[C@H](CO)NC(=O)[C@@H]1CNCC[C@H]1N,2.36%
13,CCOc1ccc(N=NS(=O)(=O)O)cc1,"3.52% [at 9.22 µM, normalised to 500 nM splice-correcting PNA]"
14,CCNc1ncc2nc(CCc3ccccc3)c(=O)n(-c3ccc(OC)cc3)c2n1,9.49%
15,CO[C@@H]1COC(=O)[C@H](Cc2ccccc2)NC(=O)C/C=C\[C@@H](C)[C@H](OC)COC(=O)[C@@H](C)NC(=O)C/C=C\[C@H]1C,"1.42% [at 9.22 µM, normalised to 500 nM splice-correcting PNA] and 0.127% [at 9.22 µM, normalised to 500 nM splice-correcting PNA]"
16,Cc1cccc(C(=O)O)c1,-0.218%
17,COc1ccccc1CNc1nc(-c2c(C)noc2C)nc2ccccc12,-0.267%
18,CCN1C(=O)c2cccc3c(N)ccc1c23,-0.679%
19,O=c1c(-c2ccc(F)c(F)c2)nc2cncnc2n1-c1ccccc1,2.55%
20,Brc1cc(Br)c(Oc2cc(Br)c(Br)cc2Br)cc1Br,-0.0225%
21,Oc1c(Br)cc(CN(Cc2cc(Br)c(O)c(Br)c2)C2CCCCC2)cc1Br,"1.47% [at 9.22 µM, normalised to 500 nM splice-correcting PNA]"
22,O=C1C(c2[nH]c3ccccc3c2O)=Nc2ccccc21,0.742%
23,O=C1[C@H]2[C@H]3[C@H](O)[C@H](O)C/C(=N/OCc4ccccc4)[C@H]3CC[C@@H]2C(=O)N1Cc1ccccc1,"0.171% [at 9.22 µM, normalised to 500 nM splice-correcting PNA]"

row,SMILES,activation
1,CCCCCCN(C(=O)CCCCCN1C(=O)NC(c2ccc(C(F)(F)F)cc2)C(C(=O)OCc2ccccc2)=C1C)C(C(=O)NCCCC)c1ccc(OCC(=O)OC)c(C(=O)OC)c1 (configuration not stated),-0.619%
2,C[N+]1(CCN=C=NC2CCCCC2)CCOCC1,"6.02% [at 9.22 µM, normalised to 500 nM splice-correcting PNA]"
3,CC(=O)OCC1OC(C#Cc2ccccc2Cl)C=CC1OC(C)=O (configuration not stated),"2.13% [at 9.22 µM, normalised to 500 nM splice-correcting PNA]"
4,CC(=O)/C(C)=N\O,0.887%
5,CCCC[C@@H]1C[C@H]1C(NC(=O)c1ccco1)c1ccc(C(=O)OC)cc1 (some centres not stated),1.15%
6,Cc1cc2nc3c(=O)[nH]c(=O)nc-3n(C[C@H](O)[C@H](O)[C@H](O)CO)c2cc1C,-0.785%
7,CCCCCCc1ccc(O)cc1O,-0.018%
8,CC(C)=CCC/C(C)=C/CO/N=C1/C[C@@H](O)[C@@H](O)[C@@H]2[C@@H]3C(=O)N(C(C)(C)C)C(=O)[C@H]3CC[C@H]12,"-1.71% [at 9.22 µM, normalised to 500 nM splice-correcting PNA]"
9,COc1ccc(NC(=O)N2CC3(CCN(C(=O)c4cccn4C)CC3)C2)cc1,3.19%
10,COc1ccc(NC(=O)N2CC3(CCN(C(C)=O)CC3)C2)cc1,1.24%
11,C=CC(=C)CCC=C(C)C,0.0276%
12,O=Cc1c(Cl)cccc1Cl,-1.03%
13,COC(=O)N1CCC2(CCCN(c3ccncc3)C2)CC1,-1.2%
14,CC(=O)OCC(COC(C)=O)OC(C)=O,inactive
15,COC(=O)[C@@H]1CC[C@H](C)[C@@H](c2ccc(C)cc2)N1C(=O)c1ccc(/C=N\OC[C@@H](O)COCc2ccco2)cc1,"-0.0134% [at 9.22 µM, normalised to 500 nM splice-correcting PNA]"
16,COC(=O)[C@@]1(Cc2ccc(F)cc2)[C@H]2c3cc(C(=O)N4CCCC4)n(C[C@H](O)CO)c3C[C@H]2CN1C(=O)c1ccccc1,-0.241%
17,O=C(c1ccc([N+](=O)[O-])cc1)[C@@H](Br)[C@@H](Br)c1ccnc2ccccc12,"0.675% [at 9.22 µM, normalised to 500 nM splice-correcting PNA]"
18,COc1cccc([C@H]2Oc3ccc(OC)cc3/C(=N\OCC[C@@H]3C=C[C@H](OC(C)=O)[C@H](COC(C)=O)O3)[C@@H]2O)c1,"-1.11% [at 9.22 µM, normalised to 500 nM splice-correcting PNA]"
19,C[C@H](CCC(=O)O)[C@H]1CC[C@@H]2[C@H]3CC[C@H]4C[C@H](O)CC[C@@]4(C)[C@@H]3CC[C@@]21C,"1.15% [at 9.22 µM, normalised to 500 nM splice-correcting PNA]"
20,O=C(c1csnn1)N1CCC2(CC1)CN(c1ncccn1)C2,2.6%
21,CCCn1c(-c2ccc(F)cc2)nc2c(NC3CCN(Cc4ccccc4)C3)nc(C)nc21 (configuration not stated),-0.408%
